Compounds without any hit were thinned out: in the full panel of roughly 83,000, 20% have a hit.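 96-well plates, one dose, 48 hours. Percent growth reported; active if below 10.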 Unmarked numbers belong to inactive results. Active and inactive are the calls of the source.
Test system: MDA-MB-468 breast
Assay: NCI-60 one-dose screen, 48 h (100 = growth as untreated, 0 = no growth, -100 = all killed)
Settings: 10 µM unless noted

Row | Compound | growth
1 | O=C1/C(=C/c2ccccn2)NC(=S)N1c1ccccc1Cl | 36%
2 | Nc1c2c(c(O)c3c1=C(CO)C=N3)=NCCS2 | -72% (active)
3 | CN(C)CCn1cc(-c2ccc3c(Nc4ccc(CC(=O)Nc5cccc(F)c5)cc4)ncnc3c2)cn1 | -82.9% [30 µM] (active)
4 | c1ccc2[nH]c(-c3ccc(Nc4nc(N5CCCC5)nc5[nH]ncc45)cc3)nc2c1 | -38.5% (active)
5 | Cc1ccccc1N1C(=O)c2cc(S(N)(=O)=O)c(Cl)cc2NC1C (stereo not given) | 119%
6 | O=C(CSc1nc2ccc([N+](=O)[O-])cc2[nH]1)Nc1ccc(F)c(Cl)c1 | -14.9% (active)
7 | Cc1ccccc1CNc1ncnc2[nH]ncc12 | 87.7%
8 | COc1cc(C(=O)/C=C/c2c(Cl)nc3sccn23)cc(OC)c1OC | 60.1%
9 | CCO/C=N/S(=O)(=O)c1cc2c(cc1Cl)NC=NS2(=O)=O | 98.3%
10 | CCCCCCCCCCCCCCCC[N+]1(CC)CCCC1 | -35.7% (active)
11 | COc1ccc(-c2csc(NC(=O)CSc3nc(-c4ccccc4)cc(=O)[nH]3)n2)cc1 | 14.9%
12 | CN1CCN(c2nc(-c3ccncc3)nc3sc4c(c23)CCCCCC4)CC1 | 62.7%
13 | COc1ccc2cc(/C=C3\N=C(c4cc(OC)c(OC)c(OC)c4)OC3=O)c(OC)nc2c1 | 108%
14 | Nc1cc(-c2ccc(Cl)cc2)nn1-c1nc2ccccc2nc1Cc1ccccc1 | 75.7%
15 | Cn1c(Nc2ccc(C(F)(F)F)cc2)nc2cc(Oc3ccnc(-c4ncc(C(F)(F)F)[nH]4)c3)ccc21 | 32.4%
16 | CC(C)(C)c1cc(NC(=O)Nc2ccc(-c3cn4c5c(sc4n3)CCc3cn(CCCN4CCCCC4)cc3-5)cc2)no1 | -76% (active)
17 | CCCCNC(=O)Oc1ccc(/C(=C(/C)Cc2ccc(OC)cc2)c2ccc(OCCN(CC)CC)cc2)cc1 | 76.3%
18 | COc1cc(-c2csc(NC(=O)Nc3ccc(Cl)cc3Cl)n2)cc(OC)c1OC | 17.7%
19 | NC1=NC(c2ccccc2)C2=C(N1)/C(=C/c1ccccc1)CCC2 (stereo not given) | 89.6%
20 | COc1cc(CSc2nc3ccc(C)cc3c(=O)n2-c2ccccc2)cc(OC)c1OC | -8.37% (active)

Row | Compound | growth
21 | Oc1c(Br)cc(Br)c2ccc(Cn3cc(-c4ccc(C(F)(F)F)cc4)nn3)nc12 | 30.8%
22 | O=c1cc(-c2ccccc2)nc(SCc2nc3cc(Cl)c(Cl)cc3[nH]2)[nH]1 | 116%
23 | O=C(Nc1nc2ccccc2s1)c1ccc(F)cc1 | 94.1%
24 | COC12C=C/C(=C(/C(=O)OCc3ccncc3)C(=O)CCCCCCCCC3(OC)C=C/C(=C(/C(=O)OCc4ccncc4)C(=O)CCCCCCCC1)O3)O2 | -39% (active)
25 | O=c1[nH]c2ccccc2cc1CSc1ccccc1Nc1nccc(-c2ccc(Cl)cc2)n1 | 99.3%
26 | COc1ccc(-c2cc(-c3ccc(Cl)cc3)nc(NCCCCNc3ccnc4cc(Cl)ccc34)n2)cc1 | 75.1%
27 | NC(CC(N)C(=O)O)C(=O)O (stereo not given) | 90.5%
28 | Nc1nc(NC(=O)Nc2ccc(C(=O)O)cc2)nn1-c1ccc(S(N)(=O)=O)cc1 | 91.6%
29 | O=C(/C=C/c1ccc(F)cc1)Nc1cccc2cccnc12 | -19.1% (active)
30 | O=C(COc1ccc(-c2nc3cc(Cl)c(Cl)cc3[nH]2)cc1)N=Nc1c(O)[nH]c2ccc(Cl)cc12 | 68.5%
31 | O=C(Nc1ccccc1)Nc1nc2ccc([N+](=O)[O-])cc2s1 | -22.6% (active)
32 | CCc1cccc(CC)c1NC(=O)c1sc2nc3c(cc2c1N)CCCC3 | 79.3%
33 | CNC(=O)c1cc(Oc2cccc3nc(Nc4ccc(Cl)c(F)c4)ccc23)ccn1 | 51.3%
34 | CN(C)c1nc(N)nc(Cn2c(-c3nonc3N)nc3ccccc32)n1 | 23.2%
35 | CCNC(=O)Nc1nc2ccc(Oc3ccnc(C(=O)NC)c3)cc2s1 | 50.8%
36 | Cc1ccc(-c2nnc3sc(C4=Cc5ccccc5OC=C4)nn23)cc1 | 109%
37 | CCOC(=O)C/C(C)=N\O | 98.2%
38 | CCCCCN(CCCCC)CC(O)c1cc(C)c2ccc3cc(C(C)C)ccc3c2c1 (stereo not given) | -71.1% (active)
39 | O=P(O)(O)OC1C(OP(=O)(O)O)C(OP(=O)(O)O)C(OP(=O)(O)O)C(OP(=O)(O)O)C1OP(=O)(O)O.[Cu+2] (stereo not given) | 85.8%
40 | CN1CCN(c2nc(-c3cccnc3)nc3sc4c(c23)CCCCCC4)CC1 | 94.2%
